Assay results taken from the supplement of paper PMC11732987, “Enantioselective OTUD7B fragment discovery through chemoproteomics screening and high-throughput optimisation” (Communications Chemistry, 2025).

Columns and labels:
Test in all cases: log2 ratio of Biotin-Ahx-Ub-VS probe labelling (fragment/DMSO); higher = less target engagement (more negative = stronger competition), active = hit call of the paper (q ≤ 0.05, log2 ratio ≤ -1)
Details in all cases: compound concentration: 200 uM; treatment time: 3 h
USP9X = USP9X (UniProt Q93008)
Procedure, shortened: (§1)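 Using Biotin-Ahx-Ub-VS at 0.5 µM final for 1 h, DUBs were labelled in HEK293T lysate (495 µg per sample) that had first been treated in triplicate with fragment at 200 µM or vehicle for 3 h. NeutrAvidin enrichment, LysC and trypsin digestion and diaPASEF LC-MS/MS followed. Spectronaut label-free quantities were global-median-normalised. Values are average log2 fragment/vehicle ratios by unpaired t-test, using proteins with ≥2 unique peptides.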

UniProt O00487 = biological target: UniProt O00487
Procedure, shortened: as §1

UniProt O00507 = biological target: UniProt O00507
Procedure, shortened: as §1

UniProt P51784 = biological target: UniProt P51784
Procedure, shortened: as §1

UniProt Q5T2D3 = biological target: T1, UniProt Q5T2D3
T1 sequence (whole entry): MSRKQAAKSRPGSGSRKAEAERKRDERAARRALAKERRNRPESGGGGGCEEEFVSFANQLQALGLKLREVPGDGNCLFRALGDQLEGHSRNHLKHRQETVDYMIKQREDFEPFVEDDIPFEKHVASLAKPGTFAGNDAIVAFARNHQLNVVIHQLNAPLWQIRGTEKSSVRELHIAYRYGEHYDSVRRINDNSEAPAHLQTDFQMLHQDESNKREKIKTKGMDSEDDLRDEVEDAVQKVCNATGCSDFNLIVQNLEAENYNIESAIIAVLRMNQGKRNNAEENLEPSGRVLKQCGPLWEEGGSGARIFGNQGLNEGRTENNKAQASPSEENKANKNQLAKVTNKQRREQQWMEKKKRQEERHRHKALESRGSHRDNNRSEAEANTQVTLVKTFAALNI
Procedure, shortened: as §1

UniProt Q8TE49 = biological target: T2, UniProt Q8TE49
T2 sequence (whole entry): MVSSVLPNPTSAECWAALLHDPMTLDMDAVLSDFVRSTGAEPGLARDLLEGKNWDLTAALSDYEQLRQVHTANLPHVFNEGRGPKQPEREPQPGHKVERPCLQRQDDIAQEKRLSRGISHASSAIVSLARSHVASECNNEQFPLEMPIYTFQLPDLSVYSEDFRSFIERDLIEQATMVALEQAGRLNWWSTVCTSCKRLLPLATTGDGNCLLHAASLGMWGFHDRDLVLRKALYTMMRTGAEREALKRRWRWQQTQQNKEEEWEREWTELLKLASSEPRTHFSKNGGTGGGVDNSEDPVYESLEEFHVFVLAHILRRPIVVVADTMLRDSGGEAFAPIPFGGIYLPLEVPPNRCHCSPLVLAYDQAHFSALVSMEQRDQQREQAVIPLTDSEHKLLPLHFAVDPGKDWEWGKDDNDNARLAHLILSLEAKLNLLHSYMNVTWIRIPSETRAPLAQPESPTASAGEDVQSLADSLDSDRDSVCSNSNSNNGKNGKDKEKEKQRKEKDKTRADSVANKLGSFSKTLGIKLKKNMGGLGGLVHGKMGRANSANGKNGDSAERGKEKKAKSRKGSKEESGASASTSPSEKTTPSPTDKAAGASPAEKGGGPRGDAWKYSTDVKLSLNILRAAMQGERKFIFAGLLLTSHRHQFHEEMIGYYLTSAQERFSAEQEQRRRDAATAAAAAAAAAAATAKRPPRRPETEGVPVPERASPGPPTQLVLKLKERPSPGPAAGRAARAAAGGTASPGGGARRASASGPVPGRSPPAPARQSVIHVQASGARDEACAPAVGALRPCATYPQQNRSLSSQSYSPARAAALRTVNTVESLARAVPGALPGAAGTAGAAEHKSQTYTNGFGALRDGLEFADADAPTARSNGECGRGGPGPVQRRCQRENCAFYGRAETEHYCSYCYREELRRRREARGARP
Procedure, shortened: as §1

UniProt Q9P2H5 = biological target: T3, UniProt Q9P2H5
T3 sequence (whole entry): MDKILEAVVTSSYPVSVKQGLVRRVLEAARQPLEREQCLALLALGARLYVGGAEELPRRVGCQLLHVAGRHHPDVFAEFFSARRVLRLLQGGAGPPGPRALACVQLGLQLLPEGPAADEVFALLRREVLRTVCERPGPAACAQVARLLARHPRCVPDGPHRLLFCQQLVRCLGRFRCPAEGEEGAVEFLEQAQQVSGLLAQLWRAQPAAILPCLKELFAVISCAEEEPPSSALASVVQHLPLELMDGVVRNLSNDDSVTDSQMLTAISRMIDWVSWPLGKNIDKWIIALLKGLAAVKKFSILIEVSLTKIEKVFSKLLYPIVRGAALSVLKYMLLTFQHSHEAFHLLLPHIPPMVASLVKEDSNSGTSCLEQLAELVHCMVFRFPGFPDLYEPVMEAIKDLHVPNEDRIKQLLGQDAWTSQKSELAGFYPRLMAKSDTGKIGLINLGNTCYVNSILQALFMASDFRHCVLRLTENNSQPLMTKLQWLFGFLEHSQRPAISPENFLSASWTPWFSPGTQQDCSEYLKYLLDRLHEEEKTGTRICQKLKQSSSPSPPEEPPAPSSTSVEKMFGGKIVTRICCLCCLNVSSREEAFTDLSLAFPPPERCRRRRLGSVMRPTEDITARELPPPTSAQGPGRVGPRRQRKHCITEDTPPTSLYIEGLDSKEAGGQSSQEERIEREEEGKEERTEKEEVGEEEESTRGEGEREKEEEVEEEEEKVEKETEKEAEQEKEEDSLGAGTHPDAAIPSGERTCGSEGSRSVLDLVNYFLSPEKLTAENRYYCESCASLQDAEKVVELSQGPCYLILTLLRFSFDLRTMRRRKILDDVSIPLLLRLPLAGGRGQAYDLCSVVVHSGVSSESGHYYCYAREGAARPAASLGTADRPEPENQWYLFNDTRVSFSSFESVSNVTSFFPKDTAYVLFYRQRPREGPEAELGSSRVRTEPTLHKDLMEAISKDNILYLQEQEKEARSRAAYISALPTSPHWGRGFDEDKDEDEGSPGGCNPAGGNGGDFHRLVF
Procedure, shortened: as §1

UniProt Q9UGI0 = biological target: T4, UniProt Q9UGI0
T4 sequence (whole entry): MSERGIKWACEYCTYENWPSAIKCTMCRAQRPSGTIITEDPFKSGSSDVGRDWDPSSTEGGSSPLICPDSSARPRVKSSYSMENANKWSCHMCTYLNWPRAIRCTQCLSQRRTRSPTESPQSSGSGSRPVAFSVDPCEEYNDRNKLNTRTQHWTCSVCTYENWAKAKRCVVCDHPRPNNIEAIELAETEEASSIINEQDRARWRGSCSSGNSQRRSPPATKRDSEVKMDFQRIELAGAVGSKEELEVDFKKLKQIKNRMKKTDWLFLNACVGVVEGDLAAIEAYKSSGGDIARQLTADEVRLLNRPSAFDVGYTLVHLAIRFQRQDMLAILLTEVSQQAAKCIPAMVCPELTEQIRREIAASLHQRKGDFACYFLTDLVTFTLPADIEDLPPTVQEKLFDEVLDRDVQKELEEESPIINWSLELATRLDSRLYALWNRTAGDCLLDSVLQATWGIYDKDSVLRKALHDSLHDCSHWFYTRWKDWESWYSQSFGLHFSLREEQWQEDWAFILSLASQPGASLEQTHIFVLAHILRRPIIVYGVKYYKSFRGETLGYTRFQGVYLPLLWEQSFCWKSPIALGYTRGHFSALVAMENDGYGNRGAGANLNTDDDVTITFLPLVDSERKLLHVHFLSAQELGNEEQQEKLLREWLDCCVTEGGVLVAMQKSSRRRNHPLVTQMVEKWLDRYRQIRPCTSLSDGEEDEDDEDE
Procedure, shortened: as §1

YOD1 = biological target: T5, YOD1 (UniProt Q5VVQ6)
T5 sequence (whole entry): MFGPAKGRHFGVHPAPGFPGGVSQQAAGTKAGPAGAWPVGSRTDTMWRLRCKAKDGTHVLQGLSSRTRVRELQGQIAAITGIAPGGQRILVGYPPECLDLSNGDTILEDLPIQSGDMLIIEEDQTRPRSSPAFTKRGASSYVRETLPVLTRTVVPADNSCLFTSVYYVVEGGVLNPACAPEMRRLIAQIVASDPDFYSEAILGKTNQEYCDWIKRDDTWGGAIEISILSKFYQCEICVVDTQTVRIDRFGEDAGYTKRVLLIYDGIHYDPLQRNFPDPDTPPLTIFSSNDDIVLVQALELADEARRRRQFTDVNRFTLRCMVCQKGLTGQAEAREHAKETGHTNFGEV
Procedure, shortened: as §1

Measured: log2 ratio of Biotin-Ahx-Ub-VS probe labelling

Chain of USP9X (Q93008 whole entry, the tested form may be a part): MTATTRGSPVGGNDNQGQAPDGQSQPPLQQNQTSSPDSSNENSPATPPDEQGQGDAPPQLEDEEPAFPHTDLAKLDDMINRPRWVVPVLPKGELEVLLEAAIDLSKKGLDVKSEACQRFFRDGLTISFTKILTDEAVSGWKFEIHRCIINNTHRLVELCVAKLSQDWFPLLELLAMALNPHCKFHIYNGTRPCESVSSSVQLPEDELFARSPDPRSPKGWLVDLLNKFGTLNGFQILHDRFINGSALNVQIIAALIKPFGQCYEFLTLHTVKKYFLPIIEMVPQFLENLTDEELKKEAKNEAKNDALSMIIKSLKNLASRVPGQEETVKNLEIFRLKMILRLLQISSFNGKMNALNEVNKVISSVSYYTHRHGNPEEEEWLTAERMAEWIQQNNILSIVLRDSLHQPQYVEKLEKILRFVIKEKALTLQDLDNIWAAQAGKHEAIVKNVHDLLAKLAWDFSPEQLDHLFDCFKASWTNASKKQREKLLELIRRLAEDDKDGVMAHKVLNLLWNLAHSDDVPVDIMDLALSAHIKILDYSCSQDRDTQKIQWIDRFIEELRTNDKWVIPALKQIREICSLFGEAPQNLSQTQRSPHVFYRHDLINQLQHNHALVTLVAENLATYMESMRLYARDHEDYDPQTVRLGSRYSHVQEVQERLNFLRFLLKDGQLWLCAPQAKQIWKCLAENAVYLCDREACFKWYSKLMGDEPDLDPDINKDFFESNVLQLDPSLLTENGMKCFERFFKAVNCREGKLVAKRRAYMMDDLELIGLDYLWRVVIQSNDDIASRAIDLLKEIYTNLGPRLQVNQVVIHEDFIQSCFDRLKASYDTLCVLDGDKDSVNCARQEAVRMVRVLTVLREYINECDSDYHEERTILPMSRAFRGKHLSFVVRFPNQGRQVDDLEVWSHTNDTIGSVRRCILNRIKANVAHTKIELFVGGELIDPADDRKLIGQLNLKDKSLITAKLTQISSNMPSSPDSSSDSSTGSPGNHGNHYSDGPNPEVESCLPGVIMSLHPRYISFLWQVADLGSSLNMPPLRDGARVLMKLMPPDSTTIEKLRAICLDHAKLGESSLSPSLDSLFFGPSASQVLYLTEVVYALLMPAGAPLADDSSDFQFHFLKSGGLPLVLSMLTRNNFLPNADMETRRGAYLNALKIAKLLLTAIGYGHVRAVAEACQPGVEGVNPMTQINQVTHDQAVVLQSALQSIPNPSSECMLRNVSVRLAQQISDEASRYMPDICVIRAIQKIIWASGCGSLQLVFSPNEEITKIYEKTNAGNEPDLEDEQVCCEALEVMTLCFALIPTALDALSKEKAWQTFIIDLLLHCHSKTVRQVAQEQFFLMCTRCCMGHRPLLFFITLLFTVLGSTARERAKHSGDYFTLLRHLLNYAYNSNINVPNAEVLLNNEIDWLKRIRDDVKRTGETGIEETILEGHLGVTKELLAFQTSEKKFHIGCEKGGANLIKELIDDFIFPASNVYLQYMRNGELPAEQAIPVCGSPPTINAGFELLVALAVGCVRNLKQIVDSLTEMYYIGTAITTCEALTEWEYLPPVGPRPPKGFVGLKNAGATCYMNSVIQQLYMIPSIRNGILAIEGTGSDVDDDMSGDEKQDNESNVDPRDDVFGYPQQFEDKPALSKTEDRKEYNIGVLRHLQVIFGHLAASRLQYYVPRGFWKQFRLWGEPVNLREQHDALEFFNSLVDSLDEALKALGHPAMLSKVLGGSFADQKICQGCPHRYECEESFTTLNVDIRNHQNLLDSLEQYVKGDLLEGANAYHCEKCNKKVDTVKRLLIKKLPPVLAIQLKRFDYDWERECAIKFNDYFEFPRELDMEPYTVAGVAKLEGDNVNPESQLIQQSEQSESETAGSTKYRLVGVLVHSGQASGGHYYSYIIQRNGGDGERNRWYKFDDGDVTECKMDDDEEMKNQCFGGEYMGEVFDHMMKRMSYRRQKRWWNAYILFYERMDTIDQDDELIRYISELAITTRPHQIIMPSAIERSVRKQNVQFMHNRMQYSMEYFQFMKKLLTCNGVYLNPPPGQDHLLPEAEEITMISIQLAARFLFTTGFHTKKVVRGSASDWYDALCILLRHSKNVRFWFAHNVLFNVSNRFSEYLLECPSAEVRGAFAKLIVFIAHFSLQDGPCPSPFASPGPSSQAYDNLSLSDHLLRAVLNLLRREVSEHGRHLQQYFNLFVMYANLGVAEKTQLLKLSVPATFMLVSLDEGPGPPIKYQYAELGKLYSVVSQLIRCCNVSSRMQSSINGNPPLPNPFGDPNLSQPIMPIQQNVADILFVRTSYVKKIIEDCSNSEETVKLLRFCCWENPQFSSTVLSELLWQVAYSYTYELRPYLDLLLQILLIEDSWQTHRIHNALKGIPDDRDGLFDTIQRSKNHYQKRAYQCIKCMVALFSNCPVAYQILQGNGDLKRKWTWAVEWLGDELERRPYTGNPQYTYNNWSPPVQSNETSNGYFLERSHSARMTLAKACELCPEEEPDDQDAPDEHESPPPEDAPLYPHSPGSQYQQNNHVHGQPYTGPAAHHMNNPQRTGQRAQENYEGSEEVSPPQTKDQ
Chain of UniProt O00507 (O00507 whole entry): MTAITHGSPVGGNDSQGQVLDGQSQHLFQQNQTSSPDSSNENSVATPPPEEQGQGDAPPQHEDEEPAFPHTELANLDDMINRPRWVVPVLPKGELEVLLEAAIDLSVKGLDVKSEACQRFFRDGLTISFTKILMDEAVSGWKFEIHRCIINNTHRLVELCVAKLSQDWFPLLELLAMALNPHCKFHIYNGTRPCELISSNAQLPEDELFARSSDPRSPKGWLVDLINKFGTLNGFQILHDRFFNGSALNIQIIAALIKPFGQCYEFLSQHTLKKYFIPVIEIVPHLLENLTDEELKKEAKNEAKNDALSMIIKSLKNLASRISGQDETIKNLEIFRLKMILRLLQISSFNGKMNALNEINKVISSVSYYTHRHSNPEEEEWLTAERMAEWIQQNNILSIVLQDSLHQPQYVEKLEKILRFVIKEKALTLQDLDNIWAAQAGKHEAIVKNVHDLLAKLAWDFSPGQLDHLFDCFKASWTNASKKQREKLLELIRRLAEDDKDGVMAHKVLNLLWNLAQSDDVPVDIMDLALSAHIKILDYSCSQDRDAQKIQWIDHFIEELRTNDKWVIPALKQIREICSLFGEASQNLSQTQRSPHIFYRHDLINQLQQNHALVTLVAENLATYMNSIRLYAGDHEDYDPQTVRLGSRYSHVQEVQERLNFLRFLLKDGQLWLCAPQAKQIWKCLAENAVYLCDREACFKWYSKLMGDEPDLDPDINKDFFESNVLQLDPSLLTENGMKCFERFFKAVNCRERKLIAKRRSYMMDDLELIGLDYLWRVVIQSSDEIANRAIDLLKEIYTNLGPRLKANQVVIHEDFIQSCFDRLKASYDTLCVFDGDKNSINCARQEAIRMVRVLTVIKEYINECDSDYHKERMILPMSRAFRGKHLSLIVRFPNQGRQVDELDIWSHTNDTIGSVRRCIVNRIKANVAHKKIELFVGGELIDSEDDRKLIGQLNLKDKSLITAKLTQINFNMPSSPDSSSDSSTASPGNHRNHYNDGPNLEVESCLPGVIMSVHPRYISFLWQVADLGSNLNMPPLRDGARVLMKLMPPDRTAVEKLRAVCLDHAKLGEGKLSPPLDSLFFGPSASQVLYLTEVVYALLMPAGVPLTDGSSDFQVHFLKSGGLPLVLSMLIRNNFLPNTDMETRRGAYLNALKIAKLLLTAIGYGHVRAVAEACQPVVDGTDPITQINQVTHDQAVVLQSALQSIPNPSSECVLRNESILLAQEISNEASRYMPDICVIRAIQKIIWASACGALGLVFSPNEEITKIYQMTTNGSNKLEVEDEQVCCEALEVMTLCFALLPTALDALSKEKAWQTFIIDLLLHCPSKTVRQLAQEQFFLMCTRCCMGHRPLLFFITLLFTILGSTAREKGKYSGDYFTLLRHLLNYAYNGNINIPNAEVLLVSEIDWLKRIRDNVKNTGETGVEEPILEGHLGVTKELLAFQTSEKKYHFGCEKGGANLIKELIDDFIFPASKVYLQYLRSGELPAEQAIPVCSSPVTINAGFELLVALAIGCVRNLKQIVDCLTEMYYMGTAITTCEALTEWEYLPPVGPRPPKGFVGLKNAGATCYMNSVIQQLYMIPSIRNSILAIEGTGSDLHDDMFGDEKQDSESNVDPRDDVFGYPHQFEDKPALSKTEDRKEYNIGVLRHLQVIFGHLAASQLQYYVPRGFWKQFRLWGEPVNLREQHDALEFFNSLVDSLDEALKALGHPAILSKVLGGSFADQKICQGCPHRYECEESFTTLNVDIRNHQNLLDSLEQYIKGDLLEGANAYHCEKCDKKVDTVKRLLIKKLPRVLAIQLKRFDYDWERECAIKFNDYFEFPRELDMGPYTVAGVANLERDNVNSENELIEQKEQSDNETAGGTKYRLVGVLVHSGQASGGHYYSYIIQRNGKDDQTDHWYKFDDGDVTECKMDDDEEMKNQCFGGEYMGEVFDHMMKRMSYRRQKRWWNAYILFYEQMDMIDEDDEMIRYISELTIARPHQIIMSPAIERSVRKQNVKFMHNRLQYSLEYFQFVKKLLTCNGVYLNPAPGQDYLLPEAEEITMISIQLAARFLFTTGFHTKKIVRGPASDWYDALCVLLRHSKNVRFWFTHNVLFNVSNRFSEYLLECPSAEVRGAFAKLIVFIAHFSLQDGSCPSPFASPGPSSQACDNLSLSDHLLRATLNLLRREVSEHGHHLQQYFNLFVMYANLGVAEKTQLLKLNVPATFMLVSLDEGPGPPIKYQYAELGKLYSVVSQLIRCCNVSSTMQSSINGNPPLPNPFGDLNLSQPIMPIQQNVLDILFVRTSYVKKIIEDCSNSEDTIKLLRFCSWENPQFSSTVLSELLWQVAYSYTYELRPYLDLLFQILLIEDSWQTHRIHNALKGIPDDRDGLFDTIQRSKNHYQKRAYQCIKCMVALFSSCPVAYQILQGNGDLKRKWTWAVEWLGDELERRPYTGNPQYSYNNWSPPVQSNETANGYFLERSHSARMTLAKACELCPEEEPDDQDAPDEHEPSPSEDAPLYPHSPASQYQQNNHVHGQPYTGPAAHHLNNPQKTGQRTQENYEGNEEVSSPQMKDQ

O=C(CCl)N1CCN2C(=O)CCC2C1 (centres undefined)
inactive: USP9X -0.098 | UniProt O00487 -0.0865 | UniProt O00507 0.162 | UniProt P51784 0.195 | UniProt Q5T2D3 -0.286 | UniProt Q8TE49 -0.3 | UniProt Q9P2H5 -0.168 | UniProt Q9UGI0 -0.382 | YOD1 0.182
